Screening results: PubChem BioAssay, National Center for Advancing Translational Sciences (NCATS)
Pol eta inh-1: inhibitors of human DNA polymerase eta; Potency, µM (highest dose often 114 µM), actives largely listed as inhibitors; recombinant Pol eta, fluorescent DNA replication assay; Q9Y253; 390,000 compounds, 1.2% hits
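Pol eta at 10 nM preincubated with compounds 15 min at room temperature; reaction started with fluorescent substrate (50 nM final) and read kinetically at 0 and 10 min.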
Pol iota inh: blocks human DNA polymerase iota activity; Pol iota fluorescent replication assay, 10 min; Potency, µM (series often up to 115 µM), usual class: inhibitors; 390,000 compounds, 1% hits
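Pol iota at 10 nM preincubated 15 min with compounds at room temperature; reaction started with fluorescent substrate, 50 nM final. Fluorescence read kinetically at 0 and 10 min; buffer-only wells as negative control.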
POLB inh: DNA polymerase beta (human) inhibition | AID 485314 | Potency, µM (titrated, usually from 114 µM), most hits filed as inhibitors | Pol beta primer extension/strand displacement, fluorescence kinetic | 340,000 compounds, 1.3% hits
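Enzyme-only controls used 10 nM Pol beta; buffer lacking enzyme served as negative control. Compound preincubated 15 min, then 50 nM substrate added; 0 and 10 min reads at room temperature.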
WRN helicase inh-1: blocks human WRN helicase; WRN helicase unwinding, fluorescent forked duplex, kinetic; Potency, µM (top dose mostly 114 µM), hits mostly inhibitors; 360,000 compounds, 0.46% hits; AID 651768; also: nearly all actives have a fitted effect of over 55% in size
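WRN at 20 nM final was preincubated with compound for 15 min at room temperature; reaction started with 100 nM forked duplex oligonucleotide carrying fluorophore and quencher plus 2 mM ATP (final). Unwinding followed kinetically by red fluorescence (ex 525/em 598 nm).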
PI5P4K alpha inh: inhibitors of human PI5P4K alpha. P48426. PI5P4Kalpha enzyme, ADP-Glo luminescence, 60 min; active compounds read low. 330,000 compounds, 1.2% hits. max response, %; active = max response of -50% or lower; inconclusive = between -30% and -50%; inactive = -30% or higher; also: value at the top dose of about 77 µM
Target sequence (P48426 whole entry, looked up): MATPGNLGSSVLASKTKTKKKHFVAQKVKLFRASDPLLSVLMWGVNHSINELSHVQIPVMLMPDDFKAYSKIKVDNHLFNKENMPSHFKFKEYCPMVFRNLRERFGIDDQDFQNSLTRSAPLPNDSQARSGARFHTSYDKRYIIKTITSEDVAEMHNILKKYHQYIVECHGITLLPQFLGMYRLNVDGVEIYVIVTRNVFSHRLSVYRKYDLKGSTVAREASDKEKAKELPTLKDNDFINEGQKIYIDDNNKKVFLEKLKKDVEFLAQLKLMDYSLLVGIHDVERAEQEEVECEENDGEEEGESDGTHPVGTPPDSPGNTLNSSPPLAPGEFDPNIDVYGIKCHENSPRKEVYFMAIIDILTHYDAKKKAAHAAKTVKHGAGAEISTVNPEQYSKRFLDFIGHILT
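Controls without substrate or without enzyme flank wells where PI5P4Kalpha converts substrate using 5 microM ATP (final). Incubation lasts 60 minutes at room temperature; ADP formed is read by ADP-Glo luminescence.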
POLK inh: DNA polymerase kappa (human) inhibition. Q9UBT6. purified Pol kappa, fluorescent DNA synthesis assay, 10 min. 400,000 compounds, 0.53% hits. Potency, µM (titrated, usually from 107 µM), hits mostly inhibitors
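Here, compound and 10 nM enzyme are combined for 15 min at room temperature; adding 50 nM substrate (final) starts DNA synthesis, tracked by fluorescence at 0 and 10 min against buffer-only wells.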
PGK validate: TbPGK inhibition, hit validation | shares compounds with POLK inh | TbPGK coupled GAPDH assay, Kinase-Glo luminescence | Potency, µM (doses to about 57.5 µM), hits mostly inhibitors | 500 compounds, 79% hits | AID 686980; also: nearly all actives have a fitted effect of over 65% in size
POLI cherry-pick: Inhibitors of human DNA polymerase iota, confirmation; shares compounds with POLK inh; Pol iota primer extension, TAMRA/BHQ fluorescence; Potency, µM, hits mostly inhibitors; 1,500 compounds, 77% hits
Pol eta inh-2: confirmation of human DNA polymerase eta inhibitors | shares compounds with Pol eta inh-1 | Pol eta primer extension, TAMRA/BHQ fluorescence, 10 min | Potency, µM, usual class: inhibitors | 2,600 compounds, 64% hits | AID 720502
WRN helicase inh-2: confirmation of human WRN helicase inhibitors | shares compounds with WRN helicase inh-1 | WRN helicase DNA unwinding, fluorescence kinetic | Potency, µM (doses to about 57.1 µM), actives largely listed as inhibitors | 610 compounds, 63% hits | AID 720497; also: nearly all actives have a fitted effect of over 65% in size
TO DNA binding: counter-screen for WRN helicase inhibitors: DNA binding | shares compounds with WRN helicase inh-1 | thiazole orange DNA binding displacement, fluorescence | Potency, µM (highest dose often 57.1 µM), actives largely listed as inhibitors | 610 compounds, 10% hits | AID 720499;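 also: drop in dye fluorescence marks compound binding to DNA; nearly all actives have a fitted effect of over 60% in size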
BLM counter: blocks human BLM helicase in WRN counterscreen | 610 compounds, 60% hits | Recombinant BLM helicase DNA unwinding, red fluorescence | Potency, µM (highest dose often 57.1 µM), actives largely listed as inhibitors | shares compounds with WRN helicase inh-1; also: nearly all actives have a fitted effect of over 60% in size
ADP-Glo interf: counter-screen for PI5P4K inhibitors: ADP-Glo detection interference, no enzyme. shares compounds with PI5P4K alpha inh. AID 743285. 1,100 tested, under 10 active. Potency, µM (titrated, usually from 76.9 µM), hits mostly inhibitors. ADP-Glo detection counter-screen, luciferase luminescence, no enzyme
Each line names hits and unclear results; the compound was inactive in the other large screens (follow-up assays come after a bar, where shown). A selection: hits, their analogues and other compounds. The true share with any hit is near 2.8%. Unless noted, calls follow the shape of the dose curve; as a rule, active = well fitted curve in the direction sought with a large enough effect; inconclusive = small, poorly fitted or top-dose-only effect, or another doubt; inactive = no such curve, though single readings can be large; an effect the other way counts as inactive or inconclusive.

CCN(CC)C(=O)COC(=O)c1cc(-c2ccco2)nc2ccccc12	Pol eta inh-1 40µM, Pol iota inh 14µM, POLB inh 28µM, WRN helicase inh-1 inconclusive, PI5P4K alpha inh -69, POLK inh 79µM | POLI cherry-pick 47 | Pol eta inh-2 67 | ADP-Glo interf inactive
Cc1ccccc1Cn1c(=O)n(CCCCCC(=O)NCc2ccc3c(c2)OCO3)c(=O)c2sccc21	none (no result: WRN helicase inh-1, PI5P4K alpha inh)
O=C1OCCC1Sc1nc2ccccc2c(=O)n1-c1ccc(F)cc1 (stereo unspecified)	none
Cc1ccc(C)c(NC(=O)C(c2ccccc2)N2CCOCC2)c1 (stereo unspecified)	none
Cc1nn(-c2nc3ccccc3[nH]2)c(=O)c2ccccc12	PI5P4K alpha inh -60 | PGK validate 2.9µM | ADP-Glo interf inconclusive
Cc1ccc(S(=O)(=O)CCC(=O)N(C)C2CCCCC2)cc1	none
Cc1cccc(NC(=O)CNC(=O)c2cccc(-n3cccc3)c2)c1C	Pol eta inh-1 3.2µM, Pol iota inh 7.9µM, WRN helicase inh-1 inconclusive, PI5P4K alpha inh -80, POLK inh 32µM (no result: POLB inh) | POLI cherry-pick 9.5 | Pol eta inh-2 9.5 | ADP-Glo interf inactive
O=C(Nc1cccc(-c2cnc3ccccc3n2)c1)c1cccc(NC(=O)c2ccco2)c1	POLB inh inconclusive, WRN helicase inh-1 inconclusive (no result: PI5P4K alpha inh) | WRN helicase inh-2 inactive | TO DNA binding inactive | BLM counter inconclusive
CCC(=O)OC1(C)C(=O)C2=COC(c3ccc(OC)cc3)=CC2=C(Br)C1=O (stereo unspecified)	Pol eta inh-1 45µM, Pol iota inh inconclusive, POLB inh inconclusive, PI5P4K alpha inh -72, POLK inh inconclusive | PGK validate 21µM | ADP-Glo interf inactive
COc1ccc(NC(=O)CN(C)C(=O)c2cccc(-n3cccc3)c2)cc1	Pol eta inh-1 11µM, Pol iota inh 13µM, WRN helicase inh-1 45µM, PI5P4K alpha inh -62, POLK inh 45µM (no result: POLB inh) | POLI cherry-pick 30 | Pol eta inh-2 67 | ADP-Glo interf inactive
Cc1ccc(NC(=O)CN(C)C(=O)c2cccc(-n3cccc3)c2)cc1	Pol eta inh-1 2.5µM, Pol iota inh 8.9µM, WRN helicase inh-1 35µM, PI5P4K alpha inh -101, POLK inh 18µM (no result: POLB inh) | POLI cherry-pick 15 | Pol eta inh-2 17 | WRN helicase inh-2 7.6µM | TO DNA binding inactive | BLM counter 2.2µM | ADP-Glo interf inactive
C[C@@H]1CNC(=O)c2c(C(=O)Nc3ccc(CNC(=O)OC(C)(C)C)cc3)ncn21	none (no result: Pol iota inh, POLB inh, POLK inh)
